Assay results from ChEMBL document CHEMBL4513216, “Probing the Open Global Health Chemical Diversity Library for Multistage-Active Starting Points for Next-Generation Antimalarials” (ACS Infect Dis, 2020).
Out of some 69,000 compounds screened, about 8,600 (12%) showed an effect of 50% or more. What follows is part of a selection rich in strong results, with near analogues and random picks from the rest.

system: Plasmodium berghei; test: Screen against P. berghei liver stage (PbLuc), transformed with Luciferase, at 10uM; assay type: functional, HepG2; settings: tested at 10 uM

Structure (SMILES)	INHIBITION
CN(c1ccc(C(=O)NCCCN2CCCCC2)c(Cl)c1)S(C)(=O)=O	70.4%
CC1(C)Cc2ccccc2-c2nc(NCCCO)[nH]c(=O)c21	45.8%
COCCCN1CCCC(c2nccn2CC2CCC2)C1 (stereo not drawn)	42.8%
COc1ccc(CNC(=O)N(C)CC(C)(C)O)cc1OC	46.6%
Cc1cc(-c2ccc(=O)n(C3CCN(C(=O)C4CCC4)CC3)n2)c(C)o1	-30.9%
COc1ccnc(N2CCN(C(=O)COCC(F)(F)F)CC2)n1	-2.725%
CN(CCCc1cnn(C)c1)c1nccc(-c2cc(C(=O)O)ccn2)n1	21.2%
CC(=O)NCCNC(=O)c1nc(C2CC2)n(-c2ccccc2Cl)n1	8.46%
CCOC(=O)c1sc(NC(=O)C(C)(C)C)c(C#N)c1C	-43.6%
O=C(c1cccs1)N1C[C@H]2CCC[C@@]2(COCC2CCOCC2)C1	77.7%
CCN1CCN(c2ccccc2NC(=O)NCc2ccon2)CC1	50.4%
O=C(c1cc(C2CCCN(Cc3ccccn3)C2)no1)N1CCCC1 (stereo not drawn)	7.52%
CCc1nc(C2CCCN(C(=O)c3c(C)noc3C)C2)no1 (stereo not drawn)	45.1%
CCS(=O)(=O)N1C[C@H]2CC[C@](O)(c3ccc(C)cc3)[C@H]2C1	-2.11%
O=C(NC1CC1)c1cc(NC(=O)N2CCCC2)ccc1Cl	31.9%
COc1cccc(CN2CCCCC2c2n[nH]cc2-c2cc(C)no2)c1 (stereo not drawn)	25.8%
Cc1noc(-c2ccc(N3CCC[C@H]3CO)nc2)n1	17.6%
N#Cc1cccc(CN2C[C@@H](NC(=O)C3CC3)[C@H]3OCCC[C@H]32)c1	42%
CC(=O)N1CCC2(CCN(C(=O)c3ccc(C)c(C(F)(F)F)c3)CC2)C1	16.5%
CC(=O)N1CCCC1c1ccc(CN2CCOCC2)cn1 (stereo not drawn)	35.625%
CC(=O)N1CC2(CCNCC2)c2cc(C)ccc21	7.77%
O=S(=O)(Cc1ccccc1)N1CCCn2cnc(CN3CCCC3)c2C1	-17.7%
COc1cc2cc3c(nc2cc1OC)OCCN(Cc1cccs1)C3	-3.94%
Cc1ccc2c(n1)N(CCn1cccn1)CCN(C(=O)NC1CC1)C2	37.8%

Structure (SMILES)	INHIBITION
O=C(O)CCc1cccc(C2CCCN2Cc2ccc(F)c(F)c2)n1 (stereo not drawn)	58%
c1cc(-c2nnc3sc(CCN4CCCC4)nn23)ccn1	46.1%
COc1nc2ccccc2cc1CN1CCCC(CNC(C)=O)C1 (stereo not drawn)	21.85%
Cc1ccnc(OC[C@]23COC[C@H]2CN(C(=O)Cc2ccsc2)C3)n1	-39.9%
CCc1cc(N2CCCC(c3noc(CC)n3)C2)ncn1 (stereo not drawn)	58.5%
O=C1NCCN2CCN(Cc3ccc(Cl)c(Cl)c3)CC12 (stereo not drawn)	52.2%
Cc1nc(C)n(C2CCCN(C(=O)Cc3cn4ccccc4n3)C2)n1 (stereo not drawn)	25.4%
CCC(=O)Nc1ccc(C(C)NC(=O)COCCOC)cc1 (stereo not drawn)	-28.4%
N#Cc1cccc(N2CCCC3(C2)CN(c2ncccn2)CCO3)n1 (stereo not drawn)	42.3%
Nc1cc(-c2nccnc2N2CCCC2)c2cc[nH]c2n1	58.3%
CCOCCCNc1nc(O)cc(C2CC(=O)N(C)C2)n1 (stereo not drawn)	56.9%
COCCN1C[C@@H]2CN(Cc3ccc(F)cc3)C[C@@H]2C1=O	0.112%
CN(c1ncc(S(N)(=O)=O)s1)C1CCc2ccccc21 (stereo not drawn)	36.5%
COCC1CN(S(=O)(=O)c2ccc(C)cc2)Cc2c1cnn2C (stereo not drawn)	34.9%
COc1cccc(-c2c[nH]c(C3CCCN3)n2)c1 (stereo not drawn)	-8.45%
CCC(=O)N1CCC1c1cc(NC2CCCC2)nc(C)n1 (stereo not drawn)	14.5%
Cc1cnn(CC2CCCN2Cc2coc(-c3cccc(F)c3)n2)c1 (stereo not drawn)	80.8%
O=c1c2cc3c(cc2nnn1Cc1ccccc1)OCCO3	15.1%
CC(C)c1cc(C(=O)N2CCCC(n3cncn3)C2)n[nH]1 (stereo not drawn)	15.6%
C[C@@H]1CN(c2nc(N)nc3c2CCC3)C[C@]1(C)O	8.53%
COc1cccc(OC2CN(C(=O)C3CCCN(C(=O)N(C)C)C3)C2)c1 (stereo not drawn)	42.6%
Cc1cnn(CC2CCCN2C(=O)c2cc(Cl)ccc2F)c1 (stereo not drawn)	22.9%
Cc1ccc(CC(=O)N2CCOCC2c2ncon2)cc1 (stereo not drawn)	19.4%
O=C(c1ccc2c(c1)CCC2)N1CCN(c2ccc(Cl)cn2)CC1	11.1%

Structure (SMILES)	INHIBITION
CC(C)Cc1cc(C(=O)O)nc2[nH]c(=O)[nH]c(=O)c12	41.2%
O=C(c1n[nH]cc1Cl)N1CCOC(Cc2cccc(C(F)(F)F)c2)C1 (stereo not drawn)	75.9%
CC(NC(=O)NCCCc1n[nH]c(N)c1C#N)c1ccc(F)c(F)c1 (stereo not drawn)	-23.8%
CC(=O)NC1CCN(C(=O)Nc2ccc(SC(F)F)cc2)CC1	73.5%
CC(NC(=O)NCc1ccoc1)c1ccc2c(c1)CCC(=O)N2 (stereo not drawn)	36.4%
Cc1cccc(NC(=O)c2sccc2C)n1	-52.1%
Cn1cccc1C(=O)COc1ccc(S(N)(=O)=O)cc1	-55.3%
CNc1oc(-c2cc(S(=O)(=O)N3CCCCCC3)c(C)o2)nc1C#N	39.5%
CC(C)CS(=O)(=O)NC(=O)c1ccc2c(c1)ncn2C	-57.9%
Cc1ncsc1CCN(C)C(=O)CN1CC2(CCNCC2)OC1=O	-5.52%
CC(C(=O)NCc1ccc(N2CCN(C)CC2)nc1)n1cccn1 (stereo not drawn)	2.243%
O=S(=O)(NCC(O)c1ccc2c(c1)CCO2)c1ccccc1F (stereo not drawn)	50.5%
CC(C)CN1CCN(C)C2(CCN(c3nccs3)CC2)C1=O	45.2%
CC(C)NC(=O)NC[C@H]1OC[C@@H](NCc2cccs2)[C@@H]1O	-13.4%
Cc1ccc(C)c(CN2C[C@@H]3CC[C@H]2CN(C(=O)c2cccnc2)C3)c1	-70.7%
O=C(C1CC1)N1CCC(Nc2nc(O)cc(-c3ccsc3)n2)CC1	-5.78%
CCOC(C)c1nccn1Cc1noc(CC)n1 (stereo not drawn)	8.41%
CCc1nc(CN(C)C(=O)C2CC(=O)N(c3cccc(O)c3)C2)no1 (stereo not drawn)	10.3%
Cc1occc1C(=O)N1CCCn2cnc(CN3CCCC3=O)c2C1	34.2%
Nc1nc2c(c(NC(=O)Nc3cccc(Cl)c3)n1)CCCC2	88.8%
O=C(Nc1cnccn1)[C@H]1CC[C@@H]2[C@@H](CCN2Cc2ccccn2)O1	-5.08%
CCC1=N[C@@]2(CC[C@@H]3CN(Cc4ccc(C)cc4)C[C@@H]32)C(=O)N1C	34.9%
COc1ccc(C2CCN(CCCC#N)CC2)cc1	63.5%
Cc1occc1C(=O)N1CCC(C(O)c2ccc(Cl)cc2)CC1 (stereo not drawn)	-49.3%

Structure (SMILES)	INHIBITION
CC(C)Cc1noc(-c2ccc(NCc3noc(C(C)C)n3)nc2)n1	-26%
O=C(NC1CC1)C1CCCN(c2cc(-n3cncn3)ncn2)C1 (stereo not drawn)	40.4%
Cn1cc(CN2C[C@@H]3COC[C@]3(C(=O)NCc3cccs3)C2)cn1	28.3%
COCC(=O)N1CCC(c2cc(C(F)(F)F)c3c(C)noc3n2)CC1	9.93%
Cc1ccc(NC2CCN(C(=O)CCCc3cccs3)CC2)nn1	-3.7%
O=C(Cc1csc(-c2ccccn2)n1)NCCCN1CCCCCC1=O	9.76%
Cc1nc(CN2CCCC(CCc3ccccc3C(F)(F)F)C2)co1 (stereo not drawn)	74.5%
Cc1nnc(N2CC[C@H]3C[C@H](C(=O)N4CCOCC4)O[C@H]3C2)s1	50%
O=C(CSC(F)(F)F)N1CCC2(CCCN(C3CCOCC3)C2=O)C1 (stereo not drawn)	-36.6%
O=C1CC2(CCCCN2C(=O)Cc2ccccc2)CN1c1cccnc1 (stereo not drawn)	70.1%
Cc1nc(N[C@H]2COC[C@@H]2N2CCCC2)c2cnn(C)c2n1	32.7%
Cc1nc(CN2C(=O)C[C@@H]3[C@@H]2CCN3Cc2cnn(C)c2)cs1	-8.51%
O=C(CCn1cccn1)NCC(c1cccs1)N1CCOCC1 (stereo not drawn)	56.1%
COc1ccc(C)cc1CN1CCN(Cc2nccn2C)CC1	-190%
CNC(=O)CC1CC2(CCN(CC3CC3)CC2)Oc2ccccc21 (stereo not drawn)	44.5%
COCc1cc(N2CCOC(c3ccc(Cl)c(Cl)c3)C2)ncn1 (stereo not drawn)	63.1%
CCc1cc(C(=O)N2CCCn3nc(CCC(=O)O)cc3C2)cs1	22.8%
O=C(CCc1nc(C2CC2)no1)c1ccccc1	-12.2%
COCCC(=O)N1CCC2(COCc3cnc(-c4cccnc4)nc32)C1 (stereo not drawn)	33.1%
CN(C)C(=O)C1CN(Cc2nccs2)CCN(S(C)(=O)=O)C1 (stereo not drawn)	7.52%
Clc1ccc(CN2CCCCC2Cn2cncn2)c2ncccc12 (stereo not drawn)	40.65%
COc1ccc(CN2CC[C@H](NC(C)=O)[C@@H](O)CC2)c(OC)c1	35.3%
O=C(C1CC=CC1)N1C[C@@H](OCc2cccnc2)[C@H]2OCCC[C@H]21	0.72%
COCCN1CC(=O)c2sc(NC(C)C)nc2C1	39.7%

Structure (SMILES)	INHIBITION
O=C(NCCc1cccs1)[C@H]1CO[C@H]2CCN(CC3CC3)C[C@H]2C1	17.7%
COc1c(CNC2CCOc3c(Cl)cccc32)c(C(C)C)nn1C (stereo not drawn)	-69%
COCCN(Cc1ccoc1)C(=O)CSc1ccc(F)cc1	56.5%
O=C(c1ccco1)N1CC2(CCNCC2)c2cc(Cl)ccc21	51.9%
O=C(NS(=O)(=O)c1ccccc1)c1ccccc1F	14.8%
CCC(=O)N1CCC(c2nc(C)c3c(n2)N(C)CCC3)CC1	34.1%
CCc1c(C)nn(CCNC(=O)c2cc(C3CC3)n[nH]2)c1C	-40.7%
O=C(NCc1cccnc1N1CCCCC1)c1ccc2[nH]nnc2c1	17.5%
Cn1ccc(C(=O)N2CCOC(c3ccccc3)C2)cc1=O (stereo not drawn)	50.5%
COc1cccc2c1OCC(Cc1cnc(N)c(C)c1)C2 (stereo not drawn)	14.5%
O=C(Nc1ccccc1)C1=NOC2(CCCN(C(=O)C3CCCC3)C2)C1 (stereo not drawn)	-31%
COCCn1cnc2ccc(NC(=O)c3ccccn3)cc2c1=O	19.4%
Cc1ccc(NCc2cncc3c2CCN(C(=O)C2CC=CC2)C3)nn1	-25%
O=C(NCC1CCN(CCc2ccccc2)C1)NCC1(O)CCC1 (stereo not drawn)	53.8%
CCc1cnc(CCNC(=O)N2CCCC(c3ncc[nH]3)C2)s1 (stereo not drawn)	52.6%
Cc1cnn(-c2cccc(N3CCCCC3)n2)c1	39.3%
CCc1ncc2c(n1)CN(C(=O)CC(C)NC(C)=O)C2 (stereo not drawn)	51.2%
COc1ccccc1CC(=O)N1CCC(NCc2ccc(C)o2)CC1	29.375%
O=C(NCc1ccncc1)C1CN(c2nc3ccccc3s2)CCN1 (stereo not drawn)	30.4%
N#Cc1ccc(CNCCc2cc(F)cc3c2OCOC3)cc1	28.8%
CNC(=O)COC1COC2(CCN(Cc3cccnc3)CC2)C1 (stereo not drawn)	67.3%
CC(C(=O)NCC1CCN(c2ccncc2)CC1)S(C)(=O)=O (stereo not drawn)	-7.94%
